PubChem BioAssay (NCI)
The panel holds about 83,000 compounds, 20% with a hit somewhere; the sample as a whole holds those more often.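 Plates (96-well) were seeded with cells, treated with compound at one concentration, and incubated for 48 hours before percent growth was determined.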 Values without a mark were called inactive. Activity calls are given as the source filed them. How the source made its calls: active means growth percent below 10; inactive means the rest.

What was measured:
Experiment in all cases: NCI-60 one-dose screen, 48 h (100 = growth as untreated, 0 = no growth, -100 = all killed)
Settings in all cases: 10 µM unless noted
[1] = system: HCT-15 colon
[2] = system: SNB-75 CNS
[3] = system: SNB-19 CNS
[4] = system: U251 CNS
[5] = system: PC-3 prostate
[6] = system: SK-MEL-5 melanoma
[7] = system: UACC-62 melanoma
[8] = system: LOX IMVI melanoma
[9] = system: SK-MEL-28 melanoma
[10] = system: HT29 colon

| Structure (SMILES) | growth [1] | growth [2] | growth [3] | growth [4] | growth [5] | growth [6] | growth [7] | growth [8] | growth [9] | growth [10] |
| --- | --- | --- | --- | --- | --- | --- | --- | --- | --- | --- |
| COc1cccc(-c2nc3sccn3c2-c2ccnc(NCCCNS(=O)(=O)c3ccc(F)cc3)n2)c1 | 18.1% | 66.8% | 78.4% | 49.6% | 47.7% | 7.26% (active) | 6.83% (active) | 14.4% | 38.1% |  |
| CCC(=O)Oc1cc(/C=C/C(=O)O[C@H]2C[C@H]3CN4CCc5c([nH]c6cc(OC)ccc56)[C@@H]4C[C@@H]3[C@@H](C(=O)OC)[C@@H]2OC)ccc1OC | 59.8% | 36.7% | 87.2% | 61.1% | 65.1% | 82.9% | 82.9% | 79.5% | 88.8% |  |
| COc1cc(NS(C)(=O)=O)ccc1Nc1c2ccc([N+](=O)[O-])cc2nc2c(C)cccc12 | 12.4% | 5.27% (active) | 21.2% | 0.458% (active) | 8.53% (active) | -0.826% (active) | 16.2% | -3.95% (active) | 41.7% |  |
| Cc1ccnc2nc(C(=O)OCC(=O)Nc3ccc(-c4ccccc4)cc3)nn12 | 105% | 95% | 103% | 101% | 102% | 105% | 116% |  | 110% |  |
| NC(N)=NC(N)=Nc1ccccc1-c1ccccc1 | 108% | 97.4% | 111% | 106% | 103% | 107% | 108% | 102% | 109% |  |
| CN(C)C1CCC(NC2=CC(=O)C=CC2=O)CC1 (stereo not drawn) | 114% | 86.1% | 115% | 111% | 104% |  | 110% | 97.9% | 113% |  |
| COc1ccc(Cl)cc1NC(N)=S | 103% | 86.6% | 111% | 97.7% | 93% | 104% | 102% | 96.7% | 108% |  |
| O=C(CC(O)c1ccncc1)c1ccccc1 (stereo not drawn) | 36.4% | -5.32% (active) | 68.2% | 73.4% | -17.2% (active) | 88.3% | 89.3% | -38% (active) | 105% |  |
| CCn1cc(C(=O)O)c(=O)c2cc(F)c(N3CCN(S(=O)(=O)c4ccc(OC)c(OC)c4)CC3)cc21 | 102% | 85.5% | 96.2% | 106% | 90% | 93.5% | 95.2% | 85.8% | 102% |  |
| COc1cc(NCCCN=C(N)NC(N)=NC(C)C)c2ncccc2c1 | 89.8% | 75.3% | 77.7% | 70.8% | 45% | 27% | 90.1% | 80.8% | 84.4% |  |
| COc1ccc(Cn2cc(COc3cc(/C=C/C(=O)c4cc(OC)c(OC)c(OC)c4)ccc3OC)nn2)cc1 | 38.5% | 59.8% | 82.6% | 44.6% | 44.5% |  | 70.1% | 36.4% | 84.6% |  |
| O=C(/C=C/CN1CCOCC1)Nc1cc2c(Nc3cccc(Cl)c3F)ncnc2cc1OCCOC(F)F | 69.2% | 63% | 81.7% | 94.1% | 58.9% | 86.9% | 72% | 80.7% | 101% |  |
| O=C1Nc2ccc(Br)cc2C1=N/C=c1\[nH]c(=O)/c(=C/c2ccc(Cl)cc2)s1 | 90.3% | 93.9% | 94% | 83.7% | 92% | 99.1% | 91.2% |  | 105% |  |
| CC/C=C\C/C=C\C[C@H](O)C/C=C1/C(=O)C=C[C@H]1C/C=C\CCC(=O)OC | -13.3% [8.25 µM] (active) | 75.2% [8.25 µM] | 62.4% [8.25 µM] | 15% [8.25 µM] | 20.1% [8.25 µM] | 24.5% [8.25 µM] | 4.47% [8.25 µM] (active) | -71.8% [8.25 µM] (active) | 22.5% [8.25 µM] |  |
| COc1ccc(/C=C/c2cc(N3CCOCC3)c3cc(F)c(F)cc3n2)cc1OC | 30% | 48% | 48.8% | 23.5% | 38.7% | 26.2% | 19.9% | 1.22% (active) | 51.4% |  |
| COc1cc(Br)c(OC)cc1Br | 103% | 90.4% | 108% | 98.9% | 91.2% | 98.4% | 94.8% | 90% | 105% |  |
| COc1ccc(C(=O)/C=C/c2cc(C(=O)c3cc(OC)c(OC)c(OC)c3)ccc2OC)cc1 | 29.2% |  | 53.6% | 52.4% | 44.5% | 54.4% | 33.1% |  | 35.1% |  |
| C=C1C(=O)O[C@H]2[C@H]1CC/C(Cn1cc(-c3ccsc3)nn1)=C\CC[C@@]1(C)O[C@@H]21 | -77.5% (active) | 21.7% | 59.8% | 4.91% (active) | -20.4% (active) | -42.1% (active) |  | -94.3% (active) | -54% (active) |  |
| CC[C@H](C)[C@H]1NC(=O)[C@@H](N[C@](C)(O)[C@@H](N)CC(C)C)[C@@H](C)OC(=O)[C@H](Cc2ccc(OC)cc2)N(C)C(=O)[C@@H]2CCCN2C(=O)[C@H](CC(C)C)NC(=O)[C@@H](C)C(=O)[C@H](C(C)C)OC(=O)C[C@@H]1O | 0.591% (active) |  | -12.5% (active) | -11.8% (active) | 2.33% (active) | -56.9% (active) | -42.9% (active) | -55.9% (active) | -13.6% (active) |  |
| O=c1[nH]c2ccccc2cc1-c1nnc(Cc2ccccc2)o1 |  | 69.3% | 86% |  | 65.5% | 56.8% | 47.9% | 35% | 101% | 57.9% |
| COc1cc(OC)c(C(=O)/C=C/c2cccc(C#N)c2)c(OC)c1 |  | 17.3% | 14.8% | 8.67% (active) | 32.1% | 7.71% (active) |  | -6.01% (active) | 34.4% | 8.61% (active) |
| COc1ccc(-c2nc(-c3nc4ccc(F)cc4[nH]3)cc3c2[nH]c2ccccc23)cc1 |  | 60.8% | 62.3% | 29.4% | 27.6% | 51.1% | 41.4% | 29.5% | 57.4% | 32.8% |
| c1ccc(CCn2nnc3c(Nc4ccc(N5CCOCC5)cc4)ncnc32)cc1 |  | 84.8% | 95.7% | 93.3% | 65.1% | 81.8% | 85.8% | 97.4% | 104% | 81.3% |
| C=C1C(=O)O[C@H]2[C@H]1CC/C(COC(=O)NCc1cc(OC)c(OC)c(OC)c1)=C\CC[C@@]1(C)O[C@@H]21 |  | 83.8% | 72.8% | 81.3% | 66.1% | 95.2% | 38.8% | 54.3% | 63.2% | 21.4% |
| COc1ccc(-c2nc3sccn3c2-c2ccnc(NCCCNS(=O)(=O)c3ccc4ccccc4c3)n2)cc1 |  | 85.5% | 86.1% | 67.3% | 66.8% | 42.3% | 54.5% | 53.9% | 80% | 44.1% |
| CCCCCCCCCCC/C=C\C[C@H](O)C/C=C1/C(=O)C=C[C@@H]1C/C=C\CCCC(=O)OC |  |  | 18.2% | -69% (active) | -20% (active) | -85.3% (active) | -39.9% (active) | -92.4% (active) | -20.4% (active) | -22.5% (active) |
| COc1ccc(C(=O)/C=C/c2ccc(/C=C/c3cc(OC)c(OC)c(OC)c3)cc2)cc1 |  | 59.8% | 74.4% | 36.3% | 52.2% | 62% | 53.7% |  | 84.7% | 36.2% |
| O=C(Nc1ccc(Cl)cc1)c1cc(-c2ccc(F)cc2)c2sc(=O)[nH]c2n1 |  | -5.08% (active) | 19.3% | 9.42% (active) | 10.3% | -86.1% (active) | 26.9% | 8.5% (active) | 25.4% |  |
| CC(CCc1ccccc1)NC(=O)c1n[nH]c(=O)c2ccccc12 (stereo not drawn) |  | 96.6% | 115% | 103% | 95.7% | 98.9% | 93.9% | 95.4% | 118% | 105% |
